aSyn rescue – rescues yeast growth from alpha-synuclein toxicity; Yeast expressing alpha-synuclein, growth rescue, BacTiter-Glo, 24 h; Potency, µM (highest dose often 46.1 µM), for the others: at the highest dose growth rescue (activation), hits mostly activators; actives 0.14% (n = 370,000); AID 652106; also: % of control where 0% means no effect; nearly all actives have a fitted effect of over 65% in size
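Readout is rescue of growth in alpha-synuclein-expressing yeast, so inhibitors of toxicity appear as activators. Growth after 24 hr at 30 deg C in galactose medium is quantified by luminescence.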
TDP43 rescue – rescues yeast growth from TDP-43 toxicity; Potency, µM (series often up to 46.1 µM), inactives show at the highest dose growth rescue (activation), usual class: activators; TDP-43 expressing yeast growth rescue, BacTiter-Glo, 24 h; AID 652104; actives 1.8% (n = 410,000); also: % of control where 0% means no effect; nearly all actives have a fitted effect of over 50% in size
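Cell-based yeast growth screen: TDP-43 expression induced in galactose, inoculum OD600=0.02 after raffinose pregrowth to mid-log. Read-out BacTiter-Glo luminescence at 24 hr, 30 deg C; inhibition of toxicity seen as signal increase.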
PTAP TSG101 blk – blocks PTAP/TSG101 interaction to inhibit HIV-1 budding | Q99816 | AID 493005 | 340,000 tested, under 10 active | Potency, µM (top dose mostly 115 µM), for inactives: at the highest dose activity change, negative = inhibition, actives largely listed as inhibitors | Fluorescence polarization, FITC-PTAP peptide / Tsg101 binding; active = well fitted inhibition curve with a large enough effect in the main read-out, with a control signal flat, not every such curve was filed as active; inconclusive = small, poorly fitted or top-dose-only effect, or effect the other way, or a change in a side signal; inactive = no such curve, though single readings can be large or run the other way; also: % of control where 0% means no effect
Target sequence (Q99816 whole entry, looked up): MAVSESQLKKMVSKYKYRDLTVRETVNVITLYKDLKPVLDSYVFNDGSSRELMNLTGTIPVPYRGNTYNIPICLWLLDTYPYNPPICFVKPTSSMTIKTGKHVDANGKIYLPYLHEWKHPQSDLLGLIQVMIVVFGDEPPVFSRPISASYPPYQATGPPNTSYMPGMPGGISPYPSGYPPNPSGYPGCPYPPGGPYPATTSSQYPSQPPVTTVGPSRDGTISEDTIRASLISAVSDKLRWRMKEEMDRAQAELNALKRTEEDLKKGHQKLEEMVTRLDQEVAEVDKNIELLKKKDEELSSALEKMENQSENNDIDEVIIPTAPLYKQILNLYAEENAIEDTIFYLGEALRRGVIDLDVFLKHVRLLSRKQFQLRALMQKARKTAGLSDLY
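FP read-out: FITC-PTAP peptide, 50 nM final, binding Tsg101 binding domain, 10 uM final; 20 min, r.t.; 10 mM HEPES pH 7.5, 0.15 M NaCl, 0.01% Tween 20, 3 mM EDTA, 0.1 mM TCEP.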
FUS suppressor – FUS proteinopathy suppression in yeast | actives 0.24% (n = 390,000) | S. cerevisiae FUS-expressing, growth rescue, OD600, 24 h | Potency, µM (titrated, usually from 76.6 µM), actives largely listed as activators | AID 1347120;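 also: plate controls were DMSO vehicle for no effect and reference control for full effect; nearly all actives have a fitted effect of over 55% in size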
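Yeast FUS proteinopathy model; galactose-induced FUS (2%), starting OD 0.005. Cpds in dilution series, 24hr, 30C, 99% humidity. Abs 600 nm growth. Pos ctrl CP55940 (top 92uM final); neg ctrl DMSO.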
Abeta rescue – compounds reversing amyloid beta toxicity in yeast. yeast expressing A-beta42, growth rescue, OD600, 48 h; response scale: 0% DMSO, 100% iron-clioquinol control. Potency, µM (top dose mostly 46.1 µM), usual class: activators. actives 0.063% (n = 410,000). AID 1347071; also: nearly all actives have a fitted effect of over 55% in size
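Growth rescue measured by 600 nm absorbance after 48 h yeast culture at 30 C with compound. Values normalized between DMSO and an equimolar ferric chloride plus clioquinol control.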
Active calls of the source: *; i = inactive; ? = inconclusive; . = no result given; ! = not active in a repeat. In the library only some 2.1% were active in any assay of this set; here they are far more common. Unless noted, calls follow the shape of the dose curve; as a rule, active = well fitted curve in the direction sought with a large enough effect; inconclusive = small, poorly fitted or top-dose-only effect, or another doubt; inactive = no such curve, though single readings can be large; an effect the other way counts as inactive or inconclusive. Potency is read from the fitted curve at half-maximal effect.

SMILES | aSyn rescue | TDP43 rescue | PTAP TSG101 blk | FUS suppressor | Abeta rescue
CCOc1ccc(C2=CC(=O)C[C@H](c3ccc(OC)cc3)C2)cc1 | 12% | 13µM* | 6% | i | i
COc1ccc(N2CCN(C(=O)CSc3nc4ccccc4nc3Cc3ccc(Cl)cc3)CC2)cc1 | . | -6% | . | 32µM* | i
Cc1cc(C)c(S(=O)(=O)NCCc2cc3c(C)ccc(C)c3[nH]c2=O)c(C)c1 | . | 11% | . | i | i
CC1=C(C(=O)Nc2ccccc2)C(c2cccs2)n2nc(SCc3ccccc3)nc2N1 (configuration not stated) | . | 13% | . | i | i
COc1cccc(CNS(=O)(=O)c2cc(Br)ccc2Br)c1 | ? | 18µM* | . | i | i
O=[N+]([O-])c1cc(/C=N/O)ccc1Sc1ccccc1 | 19% | 3.2µM* | -1% | i | i
O=C(c1c[nH]c(C(=O)C(Cl)(Cl)Cl)c1)c1ccccc1F | -3% | 10µM* | -2% | i | i
CCCC[C@H]1C2CC(OC(=O)NCCCc3ccccc3)C(C2)[C@H]2CCCCN21 (some centres not stated) | . | . | . | i | .
CCc1ccc(CNc2ncnc3onc(-c4ccc(Cl)cc4)c23)cc1 | . | -5% | . | i | i
COc1ccc([C@H]2CC(=O)C=C(c3cccc(C(F)(F)F)c3)C2)cc1 | -5% | ? | -2% | i | i
C[C@@H]1C=CC(=O)O[C@@H]1c1ccc(Cl)cc1 | -16% | 13µM* | . | i | i
Cc1c(C(=O)OC(C)C(=O)N(C)Cc2ccccc2)oc2ccccc12 (configuration not stated) | 1% | 35µM* | -1% | i | i
COc1ccc(/C(N)=N/OC(=O)CN(C)S(=O)(=O)c2ccccc2)cc1 | 4% | 13µM* | -6% | i | i
CC(C)C[C@H]1CNC(=S)N1C[C@H]1CCCN1C[C@H](Cc1ccccc1)N1C[C@H](CC(C)C)N(CCc2ccccc2)C1=S | -46% | ? | . | 25µM* | ?
CNc1ncnc2c1cnn2-c1ccc(C)c(C)c1 | . | 11µM* | . | i | i
COc1cccc(Nc2nnc(SCC3CCCCO3)s2)c1 (configuration not stated) | 0% | 10µM* | 0% | i | i
COc1cc(-c2nc3cnccn3c2Nc2ccc(C(C)C)cc2)ccc1O | 1% | 0% | -7% | i | i
COc1ccc(/C(N)=N/OC(=O)C2CCCCC2)cc1OC | -2% | 17% | -10% | i | i
CCOC(=O)/C=C(\C)Sc1cc(O)c2ccccc2c1O | -66% | -94% | -2% | i | i
NS(=O)(=O)c1ccc(NC(=O)c2cnn3c2NC(=C2CC2)C=C3C(F)F)cc1 | 2% | . | . | . | .
Cc1ccc2c(c1)[C@H]1OCC[C@H]1[C@@H](c1ccncc1)N2 | -11% | 8% | -10% | i | i
Cc1ccsc1C(=O)Nc1n[nH]c(C(F)(F)F)n1 | 8% | 35µM* | 1% | i | i
Cc1cc(C)c(NC(=O)/C=C\C(=O)O)c([N+](=O)[O-])c1 | -64% | 16µM* | 1% | i | i
COC1OC2COC(c3ccccc3)OC2C2OC12 (configuration not stated) | 5% | 23% | -6% | i | i
CC(C)(C)c1csc(NC(=O)c2cccs2)n1 | -13% | 16µM* | -1% | i | i
SMILES | aSyn rescue | TDP43 rescue | PTAP TSG101 blk | FUS suppressor | Abeta rescue
O=C(c1ccc2c(c1)CCN2S(=O)(=O)c1ccccc1)N1CCN(c2ccc(F)cc2)CC1 | 14% | ? | 2% | 18µM*! | i
CCOC(=O)c1ccc(NC(=O)c2nn(CC)cc2Br)cc1 | -18% | 14% | -2% | i | i
O=C1OC(/C(=C\Nc2ccccc2)[N+](=O)[O-])c2ccccc21 (configuration not stated) | 16µM* | 1% | -7% | i | i
COc1ccc(C(=O)CCC(=O)Nc2cc(C)ccc2C)cc1 | . | 11µM* | . | i | i
Cc1nnc(SCC(=O)Nc2cc(C(C)(C)C)nn2-c2ccccc2)s1 | -1% | -12% | 0% | . | i
CCc1nc(SCc2ccc(Cl)cc2)n[nH]1 | 3% | 13µM* | -3% | i | i
CC(=O)c1ccc(C(=O)Nc2nnc(-c3ccc(Cl)cc3)o2)cc1 | 3.2µM* | 10µM* | -5% | i | 6.3µM*
CCOC(=O)CC[C@@]1(C(=O)OCC)C[C@@H](CC(=O)NCC23CC4CC(CC(C4)C2)C3)C(=O)N2CCCC=C21 | . | . | . | i | .
CC(C)C(=O)N1c2ncnn2C2(CCCCC2)[C@@H]2CCCC[C@@H]21 | . | 29% | . | i | i
Cc1cccc(CSc2nnc(-c3ccco3)n2C)c1 | -3% | 24% | -1% | i | i
Cc1cccc(N2CCN(S(=O)(=O)c3ccc4c(c3)C(C(C)C)C(=O)N4)CC2)c1C (configuration not stated) | 10% | 17% | . | ? | i
FC(F)Sc1ccc(NC(=S)NC2CCCCC2)cc1 | -17% | 16% | -7% | i | i
CCOC(=O)C1CCN(C(=O)c2ccc(C)c(NC(=O)c3nsc4ccccc34)c2)CC1 | . | 35µM* | . | ? | i
CCc1cnc2ccccc2c1/C=C/c1ccc(N(C)C)cc1 | 7% | . | . | . | .
O=C(CSc1nnc(-c2ccc(F)cc2)o1)Nc1ccccc1N1CCOCC1 | ? | 22µM* | 0% | i | i
N=c1c2c(ncn1CCN1CCOCC1)Oc1ccc3ccccc3c1C2c1ccccc1 (configuration not stated) | . | -26% | 0% | i | i
OC[C@@H]1CN(CCc2ccccc2)C[C@H](n2cnc3c(NCc4ccc(F)cc4)ncnc32)O1 | 5% | 4% | . | i | i
Cc1c(Cl)cccc1Nc1nc(N)nc(CSc2nc3ccccc3s2)n1 | -13% | 16µM* | -3% | ? | i
Cc1cccc(CSCCNC(=O)CSCc2ccc([N+](=O)[O-])cc2)c1 | 16% | 18µM* | -4% | i | i
COc1ccc(Cc2c(C(C)(C)C)nc3c(C)cc(Br)cn23)c(C)c1 | 6% | 1% | . | i | i
CC(Cc1cccs1)NC(=O)Nc1ccccc1 (configuration not stated) | -10% | -9% | -2% | i | i
O=S1(=O)c2ccc(Br)cc2OC[C@@H](Cc2ccccc2)N1Cc1cn(CCC2OCCCO2)nn1 | . | . | . | i | .
O=C(c1ccc(F)cc1)c1ccc(CN2C(=O)c3ccccc3C2=O)o1 | 2% | 13µM* | 0% | i | i
COc1ccc(Cl)cc1NC(=O)CC(C)c1ccccc1 (configuration not stated) | -10% | 13µM* | -2% | ? | ?

Screening results deposited in PubChem by National Center for Advancing Translational Sciences (NCATS).
